Source: PubChem (National Center for Advancing Translational Sciences (NCATS))
HepG2 viability = HepG2 cytotoxicity, counter-screen for TGF-b inhibitors; HepG2 CAGA-GFP viability, ATP luminescence, 18 h; Potency, µM (doses to about 46.1 µM), without a hit: top-dose activity change, negative = cytotoxicity, hits mostly cytotoxic; hit rate 0.76% among 410,000; further: potency means the concentration at half of the fitted maximal effect
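CellTiter-Glo luminescence gave cytotoxicity after 18 hours at 37 degrees C. The cells were HepG2 CAGA-GFP in 1% FBS DMEM, stimulated with 500 pg/mL TGF-beta after compound addition. %Activity was normalised to no-cell wells (complete cell-killing) and DMSO (no toxicity), and curves were fitted and classified.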
TGFb inhibitor = inhibitors of TGF-b signaling; AID 588855; Potency, µM (series often up to 46.1 µM), for inactives: at the top dose activity, negative = inhibition, usual class: inhibitors; hit rate 1.2% among 410,000; HepG2 CAGA-GFP TGF-b/SMAD3 reporter, GFP fluorescence, 18 h; TGF-beta stimulated, 500 pg/mL final; further: potency means the concentration at half of the fitted maximal effect; on the % scale 0 is the no-effect control and ±100 the full control effect; nearly all actives have a fitted effect of over 65% in size
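Cell-based qHTS in HEPG2 carrying a CAGA-GFP Smad reporter; compounds added before 500 pg/mL final TGF-beta, 18 h incubation at 37 degrees C, GFP fluorescence quantified per cell by imaging cytometry.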
TDP1 cell noCPT = qHTS for Inhibitors of human tyrosyl-DNA phosphodiesterase 1 (TDP1): qHTS in cells in absence of CPT; DT40 Tdp1-/- hTDP1 cells, no CPT, ATP luminescence, 48 h; Potency, µM (series often up to 46.2 µM), inactives show at the top dose activity change, negative = growth inhibition, most hits filed as inhibitors; hit rate 15% among 420,000; AID 686978, 2013; further: potency means the concentration at half of the fitted maximal effect; on the % scale 0 is the no-effect control and ±100 the full control effect; nearly all actives have a fitted effect of over 55% in size
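Camptothecin absent (DMSO only). Human TDP1-complemented DT40 knockout cells, 400 cells/well, 37 °C for minimum 48 hr; ATP measured via CellTiter-Glo, 30 min dark incubation, luminescence.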
IL1B secr inh = inflammasome signaling inhibition, IL-1 beta readout; THP-1 LPS/ATP IL-1B secretion, AlphaLISA, 16 h; hits give low values; AID 743279; hit rate 4.7% among 360,000; activity change, % at 57.5 µM; in the data active means activity change below about -50%; inconclusive means mostly about -30% to -49%; further: on the % scale 0 is the no-effect control and ±100 the full control effect
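Secreted IL-1B measured by AlphaLISA bead assay after 16 h compound exposure of THP-1 cells; compounds (final up to 57.5 uM) added 1 h before LPS (250 ng/mL) and ATP (1.25 mM) stimulation; lower signal means less secretion.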
DT40 TDP1 CPT = growth inhibition of DT40 Tdp1-/-;hTDP1 cells with camptothecin (screen for TDP1 inhibitors). Potency, µM (titrated, usually from 46.2 µM), for the others: at the highest dose activity change, negative = growth inhibition, hits mostly inhibitors. hit rate 12% among 420,000. chicken DT40 Tdp1-/-;hTDP1 cells + 20 nM CPT, ATP luminescence, 48 h; further: potency means the concentration at half of the fitted maximal effect; on the % scale 0 is the no-effect control and ±100 the full control effect; nearly all actives have a fitted effect of over 55% in size
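Cell growth measured by CellTiter-Glo luminescence after a minimum 48 h, 37 C compound exposure with 20 nM CPT in Tdp1-knockout DT40 cells stably expressing hTDP1, seeded 400/well; qHTS titration format.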
TDP1 inh = TDP1 (human) enzyme inhibition. recombinant TDP1, AlphaScreen DNA substrate cleavage. Potency, µM (doses to about 130 µM), without a hit: top-dose activity change, negative = inhibition, usual class: inhibitors. hit rate 0.28% among 350,000; further: potency means the concentration at half of the fitted maximal effect; on the % scale 0 is the no-effect control and ±100 the full control effect; nearly all actives have a fitted effect of over 40% in size
Target sequence (Q9NUW8 whole entry, looked up): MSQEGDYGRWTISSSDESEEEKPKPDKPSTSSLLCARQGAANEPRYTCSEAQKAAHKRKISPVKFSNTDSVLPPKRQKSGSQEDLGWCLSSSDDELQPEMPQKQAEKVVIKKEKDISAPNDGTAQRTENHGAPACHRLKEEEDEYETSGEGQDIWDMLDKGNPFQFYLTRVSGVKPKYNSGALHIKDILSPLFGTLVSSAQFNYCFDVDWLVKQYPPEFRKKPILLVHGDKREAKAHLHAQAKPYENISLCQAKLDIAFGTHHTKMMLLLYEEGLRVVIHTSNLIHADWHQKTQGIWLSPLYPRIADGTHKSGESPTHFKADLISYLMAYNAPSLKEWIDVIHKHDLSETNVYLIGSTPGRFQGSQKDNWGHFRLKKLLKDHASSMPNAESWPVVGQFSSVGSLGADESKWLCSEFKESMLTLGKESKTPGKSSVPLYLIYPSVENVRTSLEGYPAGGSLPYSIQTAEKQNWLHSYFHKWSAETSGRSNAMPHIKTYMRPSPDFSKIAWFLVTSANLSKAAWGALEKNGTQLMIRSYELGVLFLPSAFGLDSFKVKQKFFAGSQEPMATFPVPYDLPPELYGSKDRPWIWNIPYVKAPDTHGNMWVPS
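Compounds were preincubated with Tdp1 (1 nM final) for 15 min at room temperature before substrate (15 nM final) started a 5 min reaction; beads (10 ug/ml final) were then added for 10 min before AlphaScreen detection.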
Starred values were filed as active, the others as inactive; ? = inconclusive; . = no result shown; [ ] = dose if it differs, or a comment. Most compounds without a hit are left out; they make up all but 19% or so of the library. Unless noted, the call rests on the fitted dose curve; in most records, active means well fitted curve in the direction sought with a large enough effect; inconclusive means small, poorly fitted or top-dose-only effect, or another doubt; inactive means no such curve, though single readings can be large; an effect the other way counts as inactive or inconclusive.

SMILES	HepG2 viability	TGFb inhibitor	TDP1 cell noCPT	IL1B secr inh	DT40 TDP1 CPT	TDP1 inh
CC(C)CC(NC(=O)OCC1c2ccccc2-c2ccccc21)C(=O)O (centres undefined)	.	.	22.3%	.	-2.6%	4.5%
COc1ccc(-n2nc3ccc(NC(=O)c4cc5ccccc5o4)cc3n2)cc1Cl	-1.4%	-3.3%	?	.	?	-2.2%[12.3 µM]
COc1ccc(N(Cc2cccs2)C(=O)c2ccc(OCC(C)C)cc2)cc1	-21.8%	-20.7%	20.6µM*	.	?	-3.6%
CCOc1ccc(NS(=O)(=O)c2cc(Br)cc3c2N(C(=O)C2CC2)CC3)cc1	1.5%	1.1%	?	.	?	2.9%
Cc1ccc(C(=O)CSC2=C(C#N)C(c3ccco3)C3=C(CCCC3=O)N2)cc1 (centres undefined)	3.3%	-0.4%	3.26µM*	0.0	3.26µM*	6.6%
CCOc1ccc(NC(=O)C(=O)N/N=C\c2ccc(CNS(=O)(=O)c3ccccc3)o2)cc1	0.5%	-2.6%	20.6µM*	79.7	?	0.0%
Cc1ccc(C)c(NC(=O)C2CCCN(S(=O)(=O)c3cccc4nsnc34)C2)c1 (centres undefined)	-4.5%	?	25.9µM*	.	-31.3%	-7.0%
CCCOc1ccc(C2=CC(=O)C[C@H](c3ccc(OC)cc3)C2)cc1	-4.8%	?	?	-10.3	?	-2.7%
COc1ccc(CNC(=O)Cc2c(C)c3cc4c(C)coc4cc3oc2=O)cc1OC	-16.4%	-0.6%	-9.0%	.	-2.5%	4.7%
c1ccc(-n2cc(CNCCc3cscn3)c(-c3ccc4c(c3)OCO4)n2)cc1	-29.5%	1.2%	23.1µM*	-72.5*	?	-1.2%
CC(=O)c1ccc(OCCCC(=O)Nc2ccc(Cl)c(S(=O)(=O)N3CCOCC3)c2)cc1	-5.5%	?	20.6µM*	28.7	16.4µM*	.
COC(=O)c1cccc(Nc2c(-c3ccc(O)c(OC)c3)nc3nc[nH]n23)c1	-10.6%	-9.8%	?	.	?	0.5%
CN1CCCC2(CCN(C(=O)c3cccc(F)c3)CC2)C1	.	.	4.3%	.	6.2%	.
COc1ccc(C(=O)N/C(=C\c2cn(S(=O)(=O)N(C)C)c3ccccc23)C(=O)N2CCN(C)CC2)cc1	0.9%	-1.2%	20.3%	-28.6	-19.1%	2.6%
COc1ccc(C(C(=O)Nc2ccc(C(C)C)cc2)N(C)C(=O)Cc2cccs2)cc1 (centres undefined)	-10.1%	-50.5%	?	.	?	5.9%
c1csc(COc2ccccc2CNC2CCCCC2)c1	-29.9%	-13.3%	?	-72.6*	?	5.5%
O=C(N/N=C\c1ccc(Sc2ccccn2)o1)c1cccc(Br)c1	-23.2%	1.2%	-8.1%	?	0.9%	5.8%
Cc1ccccc1CN1C(=O)C(O)(CC(=O)c2ccccc2)c2cc(Cl)ccc21 (centres undefined)	20µM*	?	?	.	-101.7%	-1.9%
O=C(CCS(=O)(=O)c1ccc(Cl)cc1)NCCN1C(=O)S/C(=C\c2ccccc2F)C1=O	-7.1%	-6.9%	16.4µM*	0.0	?	5.4%
CC(=O)OC[C@@H]1O[C@H](C/C=N\O[C@@H](C)c2cc(-c3c(C)cc(C)cc3C)no2)C=C[C@@H]1OC(C)=O	.	.	.	.	.	4.8%[21 µM]
CCOC(=O)c1cc(OC(=O)c2ccc(C)cc2)n(-c2ccccc2)n1	-48.5%	-16.5%	.	.	.	-1.1%
CCc1nn(CC(=O)NCCc2ccc(OC)c(OC)c2)c(=O)c2cc3occc3n12	-21.1%	-19.9%	-13.9%	.	?	5.1%
CCOc1ccc(C2C(C(=O)OC)=C(C)NC3=C2C(=O)c2ccccc23)cc1OC (centres undefined)	-19.0%	2.1%	20.6µM*	.	18.4µM*	.
